The supplement of paper PMC10981050
Several values for one entry are separate records, joined by “and”; a condition that tells them apart may be missing. Equal values may be shown once. Where a name gives a salt, the structure may show the parent alone.

Experiments:
Assay in all cases: cell viability relative to vehicle control; higher = less cytotoxic
Conditions in all cases: 10 µM
[1] = system: K562
In short: (§1)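 CRISPR-edited SRSF2 P95 mutant and isogenic wild-type clones of four leukaemia lines were screened against Selleck bioactive, kinase and epigenetic probe libraries, with identity-inconsistent compounds removed. Compounds were acoustically dispensed into 384-well plates at a single 10 µM dose, with 2000 cells in 50 µL medium per well. After 48 h, supernatant was removed and CellTiter-Glo luminescence was read. Viability was expressed as percent of the on-plate DMSO vehicle control, analysed in Genedata Screener.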

[2] = system: MARIMO
In short: as §1

[3] = system: MOLM14
In short: as §1

[4] = system: OCI-AML2
In short: as §1

SMILES | cell viability ([1]; SRSF2 genotype: SRSF2 P95H/wt) | cell viability ([1]; SRSF2 genotype: SRSF2 wt/wt) | cell viability ([2]; SRSF2 genotype: SRSF2 P95H/wt) | cell viability ([2]; SRSF2 genotype: SRSF2 wt/wt) | cell viability ([3]; SRSF2 genotype: SRSF2 P95H/wt) | cell viability ([3]; SRSF2 genotype: SRSF2 wt/wt) | cell viability ([4]; SRSF2 genotype: P95H/wt) | cell viability ([4]; SRSF2 genotype: wt/wt)
Cc1[nH]nc(C(F)(F)F)c1Cc1sc2c(c1C(=O)N1C[C@](C)(O)CO1)c(=O)n(C)c(=O)n2C(C)C | 40% and 62.9% | 61.3% | 90.5% | 103% | 92.8% | 89.3% | 99.7% | 99.9%
CCCNC[C@]1(O)[C@H](C)O[C@@H](O[C@H]2[C@H](C)[C@@H](O[C@@H]3O[C@H](C)C[C@H](N(C)C)[C@H]3O)[C@](C)(O)C[C@@H](C)CN[C@H](C)[C@@H](O)[C@](C)(O)[C@@H](CC)OC(=O)[C@@H]2C)C[C@@]1(C)OC [Tulathromycin A] | 101% and 105% | 104% | 101% | 107% | 100% | 106% | 99.9% | 99%
COc1ccccc1OCC(O)CN1CCN(CC(=O)Nc2c(C)cccc2C)CC1 (centres undefined) [Ranolazine dihydrochloride] | 92.7% and 97.6% | 101% | 96.7% | 103% | 98.8% | 100% | 102% | 111%
COc1ccc(CC(=O)Nc2nc3c(s2)CCc2ccccc2-3)cc1OC | 70.4% and 68.1% | 68.3% | 45.1% | 26.8% | 65.1% | 76.5% | 27.9% | 34.9%
O=C(Nc1ccccc1)N1CCN(c2nc(-c3ccccc3)ns2)CC1 | 79.1% and 89.2% | 91.6% | 87% | 92.7% | 90.5% | 99% | 62.7% | 70.3%
CN(NC(=O)CC(=O)NN(C)C(=S)c1ccccc1)C(=S)c1ccccc1 [Elesclomol (STA-4783)] | 28.9% and 15.4% | 51.2% | 11.8% | 21.5% | 0.35% | 0.25% | 2.86% | 12.4%
O=C(Nc1ccc(Br)cc1)c1c(O)cccc1O [Resorantel] | 17.7% and 15.3% | 19.6% | 38.7% | 39.3% | 17.5% | 11.8% | 4.86% | 14.2%
COc1ccc(-c2ccc3c(N4CCOCC4)nc(N4C[C@@H](C)O[C@@H](C)C4)nc3n2)cc1CO | 45.8% and 54.8% | 46.6% | 60.9% | 50.6% | 37% | 29.8% | 33.4% | 34.5%
CC1(C)CCC2(C(=O)O)CCC3=C(C(CCl)CC4C3(C)CCC3C4(C)CC(O)C(O)C3(C)C(=O)O)C2C1 (centres undefined) [Senegenin] | 107% and 97.9% | 104% | 96.8% | 108% | 100% | 106% | 105% | 113%
O=C(Nc1cccc(Cl)c1)Nc1ncc(CCNc2ncnc3ccsc23)s1 [SNS-314 Mesylate] | 63.5% and 68.5% | 75.3% | 68.8% | 76.5% | 18.7% | 12.8% | 28.2% | 30.8%
C[C@H](CSC(=O)c1ccccc1)C(=O)N1C[C@@H](Sc2ccccc2)C[C@H]1C(=O)O [Zofenopril calcium] | 106% and 100% | 106% | 104% | 96.9% | 98.3% | 108% | 116% | 121%
O=C(O)Cc1cccc2ccccc12 [Potassium 1-Naphthaleneacetate] | 92.5% and 95.9% | 97% | 97.4% | 97.8% | 90.8% | 95.4% | 103% | 98.8%
CC(C)COc1ccc(CNC(=O)N(Cc2ccc(F)cc2)C2CCN(C)CC2)cc1 [Pimavanserin] | 0.6% and 0.64% | 0.75% | 2.06% | 4.09% | 0.25% | 0.22% | 0.22% | 1.2%
Cc1cccc(C#Cc2ccccc2)n1 | 97.1% and 102% | 104% | 102% | 94.5% | 111% | 110% | 89.3% | 87.5%
COc1ccccc1N1CCN(CCCNc2cc(=O)n(C)c(=O)n2C)CC1 [Urapidil hydrochloride] | 102% and 95.6% | 96.9% | 97.8% | 102% | 99.6% | 98% | 96.8% | 95.2%
O=C1NC(=O)C(c2ccccc2[N+](=O)[O-])=C1Nc1ccc(O)c(Cl)c1 | 107% and 104% | 104% | 98.5% | 91.9% | 90.7% | 107% | 122% | 120%
C[C@@H]1CC(=O)NN=C1c1ccc(NN=C(C#N)C#N)cc1 [Levosimendan] | 92.4% and 105% | 99.4% | 68.9% | 86% | 94.7% | 81.7% | 69.8% | 67.1%
CCNC(=O)c1[nH]nc(-c2cc(Cl)c(O)cc2O)c1-c1ccc(OC)cc1 | 19.1% and 31.3% | 23.6% | 33.6% | 28.2% | 2.11% | 1.17% | 12.6% | 19.3%
